We go through 26 compounds from PubChem BioAssay (NCATS).

“And” between values parts separate entries of the source, which are not always exact repeats. Equal entries are not always repeated. Records with an inconclusive call do not appear. A number with no mark means an inactive call. The call rests on the fitted dose curve; in most records, active means well fitted cell-killing curve with a large enough effect; inconclusive means small, poorly fitted or top-dose-only effect, or effect the other way; inactive means flat fitted curve, though single readings scatter.
On the % scale 0 is the no-effect control and ±100 the full control effect.

This test in a line: qHTS assay for cell viability of HEK293 cells (AID 743288). Further: nearly all actives have a fitted effect of over 50% in size. The conditions noted are these: ATP luminescence (CellTiter-Glo), 18 h, active compounds read low. The source says: National Center for Advancing Translational Sciences [NCATS]
NIH Chemical Genomics Center [NCGC]
U.S. Environmental Protection Agency [EPA]
National Institutes of Environmental Health Sciences [NIEHS]
National Toxicology Program [NTP]
U.S. Food and Drug Administration [FDA]
The CellTiter-Glo Luminescent Cell Viability Assay (Promega, Madison, WI) is a homogeneous method to determine the number of viable cells in culture based on quantitation of the ATP present, which signals the presence of metabolically active cells. This cell viability assay was used to screen environmental chemicals in the Hek293 cell line.
Tox21 Assay Protocol Summary:
Cell viability after compound treatment was measured using a luciferase-coupled ATP quantitation assay (CellTiter-Glo viability assay, Promega, Madison, WI) in parental HEK293 cells. Total intracellular ATP content corresponds to the number of metabolically competent cells after compound treatment. The cells were dispensed at 2,000 cells/5 uL/well in 1,536-well white/solid bottom assay plates using a Flying Reagent Dispenser (Aurora Discovery, San Diego, CA). The cells were incubated a minimum of 5 h at 37 C, followed by the addition of 23 nL of compounds dissolved in DMSO, positive controls or DMSO only using a pintool work station (Kalypsys, San Diego, CA). The assay plates were incubated for 18 h at 37 C, followed by the addition of 5 uL/well of CellTiter-Glo reagent. After 30 min incubation at room temperature, the luminescence intensity of the plates was measured using a ViewLux plate reader (PerkinElmer, Shelton, CT).
As to `O=C(c1ccccc1)c1ccccc1`, the max response is -5.39% and 4.23%.
As for `c1ccc2occc2c1`, the figure is -2.02% and -29.2% and -7.14%.
In the case of `O=C(Oc1ccccc1)c1cccc(C(=O)Oc2ccccc2)c1`, the max response is -18.4%.
On to `COc1cc(C=O)ccc1O`, for which the max response is -1.87% and -5.65%.
The figure for `Brc1ccccc1-c1ccccc1` is -7.8%; for `CN1C(=O)c2ccccc2C1=O` it is -9.41%.
`CCCCCCCCCCCC[N+](C)(C)Cc1ccccc1`: the max response is -18.2%.
The figure for `CC(C)C(C)(C)C(C)(C)C(C)(C)S` is 6.58% and -3.43%.
In the case of `CCCC(=O)c1cc(O)c(O)cc1O`, the max response is -20%.
For `Nc1cccc2c(N)cccc12`, the max response is -10.7% and -9.55%.
Turning to `CC(=O)OC/C=C(C)/C=C/C=C(C)/C=C/C1=C(C)CCCC1(C)C`, the max response is -22.5% and -3.76%.
For `C1=CC2C3C=CC(C3)C2C1` (stereo unspecified), the max response was -14.2%.
For `CCCCC(CC)COC(=O)c1ccccc1C(=O)O` (stereo unspecified), the max response is -6.66% and 0.856%.
Turning to `CCCCCCCCCCCCCCCC[n+]1ccccc1`, the max response is -27.3%.
On to `Cc1ccc(O)cc1`, for which the max response is 0.239%.
Consider `CC(C)(C)c1ccc(O)c(O)c1`, for which the max response was -4.72% and -5.96%.
On to `Cc1ncc(CO)c(CO)c1O`, for which the max response was -15.6%.
As for `Nc1ccc(O)cc1`, the figure is -8.77%; as for `O=C(Oc1ccccc1)c1ccccc1O`, 1.49% and 4.97%; as for `CC(C)(c1ccc(O)cc1)c1ccc(O)cc1`, 0.899% and -7.06% and -9.11%.
Consider `COC(=O)c1c(Cl)c(Cl)c(C(=O)OC)c(Cl)c1Cl`, for which the max response was -7.06%.
`Cc1cc(C(C)(C)C)c(O)c(C(C)(C)C)c1`: the max response is -0.0848% and 0.626%.
For `OCCOCCN1CCN(C(c2ccccc2)c2ccc(Cl)cc2)CC1` (stereo unspecified), the max response is -17.9%.
Take `O=C(NO)c1ccccc1`: the max response was -10.3%.
On to `OCc1c[nH]c2ccccc12`, for which the max response was 5.55%.
In the case of `Oc1ccccc1`, the max response was -3.62% and -6.12% and 4.72%.
